# Assay results reported in the supplement of paper PMC3334620.
# The full ranking holds about 33,000 sequences; the median of “E-score (-0.5 to 0.5)” is about -0.036, and the highest 2% start at about 0.37. This is one part of a sample in which the highest values are shown more often than they occur.
# Biological target: T1, Yer064c (UniProt P40041)
# T1 sequence: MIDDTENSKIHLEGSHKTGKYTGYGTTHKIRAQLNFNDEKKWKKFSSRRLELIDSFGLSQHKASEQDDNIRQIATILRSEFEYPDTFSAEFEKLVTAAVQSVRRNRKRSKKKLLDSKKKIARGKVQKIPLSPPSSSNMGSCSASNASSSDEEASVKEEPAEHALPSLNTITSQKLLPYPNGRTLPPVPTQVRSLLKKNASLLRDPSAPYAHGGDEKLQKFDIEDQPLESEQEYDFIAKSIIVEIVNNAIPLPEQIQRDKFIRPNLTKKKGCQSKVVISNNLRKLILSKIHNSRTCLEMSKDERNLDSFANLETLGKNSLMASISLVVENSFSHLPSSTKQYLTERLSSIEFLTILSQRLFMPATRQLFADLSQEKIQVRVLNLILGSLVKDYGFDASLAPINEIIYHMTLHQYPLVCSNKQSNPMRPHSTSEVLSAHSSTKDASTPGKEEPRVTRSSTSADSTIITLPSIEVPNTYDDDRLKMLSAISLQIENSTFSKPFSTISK
# Experiment: PBM E-score (8-mer binding enrichment) (E-score (-0.5 to 0.5)); higher = stronger / more preferred TF binding
# Settings: protein concentration: 200 nM; construct: GST-full length
# Outline: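 PURExpress in vitro transcription/translation supplied GST-tagged yeast transcription factors, either full-length or DNA-binding domain. Applied at about 100-200 nM to universal all-10-mer Agilent arrays double-stranded by primer extension, the bound protein was detected with fluorescent anti-GST. E-scores, modified Wilcoxon-Mann-Whitney statistics, were given by the Universal PBM Analysis Suite to ungapped eight-base words pooled with their reverse complements after masliner normalisation.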
row,Sequence,PBM E-score
1,AGGTCACG,-0.143
2,TGATTTAA,0.407
3,CGGACTTA,0.203
4,AGTTAGTG,0.0232
5,GAGTCACA,0.493
6,GGAGGACC,-0.37
7,TAAGACCA,0.112
8,AGTCGATG,0.249
9,GACCCTGC,-0.262
10,ATAAGTCG,0.223
11,CCTAATCC,-0.33
12,CTTAACCA,0.197
13,ACCAGTCC,-0.0297
14,CCACTAGA,-0.195
15,ACTCAGAT,0.339
16,CAGTCACA,0.42
17,AGCGGTCA,-0.0499
18,GGGCCCGA,-0.142
19,GCTCTCCA,-0.226
20,AACTACTC,0.199
21,AGAGACTC,0.386
22,ACATGACT,0.48
23,TGAGGAAA,-0.0935
24,CGTCACCA,-0.0242
25,ATTCAGTC,0.341

row,Sequence,PBM E-score
1,AGGATGTC,0.00214
2,TATCATCA,0.0107
3,CGAGTCGC,0.383
4,ACCCTCAC,-0.132
5,CTAAGTCC,0.148
6,AGTGATAC,0.0829
7,GCAGTCAA,0.281
8,TGATTCCA,0.398
9,CTGAGTAC,0.291
10,ACTCATAC,0.393
11,GACTATGA,0.435
12,CTCAGTCA,0.436
13,GACTATAC,0.413
14,AGTCTTAC,0.415
15,GTAGTAAC,0.0921
16,CGGAGTCC,0.307
17,CGGGGCAG,-0.052
18,AGAGGCGG,-0.16
19,ATAGAACC,0.0363
20,GGGTGGGA,-0.139
21,ACTCAGTG,0.251
22,ACCGGAAG,-0.0509
23,ACAGACTA,0.0746
24,CACATGTC,0.0407
25,AGACGACG,-0.265

row,Sequence,PBM E-score
1,AGGACTCA,0.468
2,AAGTGACT,0.453
3,AGGAGTCA,0.486
4,AACTCCGA,-0.0453
5,ACTCACGC,0.357
6,CATAACCA,0.071
7,GTAGAAAC,-0.119
8,CCTCATGA,0.16
9,AATTAATT,0.177
10,TAGTCTCA,0.36
11,ACTGACTA,0.447
12,AACGAGAC,0.0315
13,AGACTGAA,0.241
14,CGGGAGAA,-0.141
15,GCGTCACA,-0.13
16,AACTCGAA,-0.0714
17,ACGACTCG,0.394
18,GATCATCC,0.171
19,CGTCAGTC,0.291
20,GGTGAAAA,-0.106
21,TAGGGCCA,-0.307
22,ATGCACCC,-0.0692
23,CGTCAAAA,-0.0525
24,CCTGGACA,-0.127
25,ATGGCTTG,-0.159

row,Sequence,PBM E-score
1,AAACCACA,-0.0212
2,TTCAGCAA,-0.00768
3,ACTGAGTC,0.477
4,CGCGGTAG,-0.0407
5,GCGTTGCC,-0.252
6,ACAAGTCG,0.0706
7,CCCCAGGC,-0.41
8,CAATCACC,0.343
9,ATGGCTTC,0.156
10,TACAGTAA,0.128
11,CCTAGTCA,0.446
12,ACTCATCT,0.401
13,GGACTCAC,0.43
14,CGCGTTCA,0.0376
15,AGTGATAT,-0.134
16,AGACTATA,0.35
17,ACAGTCTC,0.146
18,ACATACAC,0.0835
19,ACCTGACT,0.44
20,ACGAGAAT,-0.125
21,CACTCATC,0.258
22,AAGACTGG,0.1
23,ACCCATCT,0.182
24,ATTACTCA,0.329
25,ACTCACAG,0.353

row,Sequence,PBM E-score
1,AATATTGT,0.0413
2,ACGTGACA,-0.138
3,CACTCATA,0.259
4,CAATGGTC,0.183
5,GTTCAGAA,0.00278
6,AGCAGTCG,0.065
7,CTAATCAG,0.286
8,AGCTTTCA,-0.0821
9,CGACTCCG,0.332
10,CATGATAA,0.12
11,GAGAGCGA,-0.0993
12,CAGTCAAG,0.267
13,TGGGCGAA,0.0204
14,CGGTAGGC,-0.178
15,GGTCACCA,0.036
16,ACTGAGTG,0.161
17,GACTAGTC,0.408
18,GCGTCAAC,-0.156
19,CAGACGAC,0.137
20,ATTACTAG,0.0126
21,AGATTCAA,0.314
22,AAGAGAGG,-0.104
23,GAATCAGA,0.402
24,GAAGATCC,-0.181
25,CCGAGTCA,0.467

row,Sequence,PBM E-score
1,AATCACCT,0.438
2,CGCTTCCA,-0.24
3,GAGCAATC,0.146
4,TAACAGTA,-0.019
5,AATAATCC,0.0648
6,AAGAGTCT,0.355
7,ACTAATCA,0.403
8,CGACTAAA,0.41
9,AGAAAATC,0.0604
10,AGAGAGTC,0.409
11,CCATCCGA,0.161
12,ACGTGACG,-0.176
13,GTAGTCCA,0.262
14,ATTTCTTC,-0.058
15,TACGCATA,-0.0887
16,CTCGTAAC,0.0792
17,ACTGTGAT,0.165
18,AGCAGGAG,-0.0429
19,ACGACTGA,0.321
20,AGATTCGC,-0.0217
21,ACCATACA,-0.0449
22,AGACTATG,0.319
23,ACTTGACT,0.412
24,AGGAGCTC,-0.0695
25,GATTGGCC,-0.0787

row,Sequence,PBM E-score
1,CTGATTCA,0.45
2,AGATTGAT,0.0609
3,CGCTCCCG,0.17
4,CGTGCACG,0.0709
5,GATCACGC,0.18
6,GTCCTCAA,0.159
7,CATCCTAA,0.0625
8,AAACGAGA,0.0214
9,CCAGAGGA,0.00907
10,CTTACTCA,0.373
11,GGTGATAA,-0.111
12,CAATAGTA,-0.0839
13,ATTTAGTC,0.444
14,ACTACGAC,0.302
15,CTTCCGCC,-0.183
16,AAGATTTC,0.0103
17,ATCACCCA,0.135
18,GTAACTTA,0.166
19,ATGATTAG,0.438
20,GAATGCTA,-0.277
21,TACGCAGA,0.1
22,CTGAGTAA,0.204
